Among the test systems are SK-MEL-2 melanoma; EKVX NSCLC; SN12C renal; UO-31 renal; TK-10 renal; ACHN renal; A498 renal; CCRF-CEM leukemia; MOLT-4 leukemia; SR leukemia; RPMI-8226 leukemia; OVCAR-8 ovarian; OVCAR-5 ovarian; OVCAR-4 ovarian; SK-OV-3 ovarian; IGROV1 ovarian; OVCAR-3 ovarian; HS 578T breast; NCI/ADR-RES ovarian; CAKI-1 renal.
Holding throughout (assay): NCI-60 one-dose screen, 48 h (100 = growth as untreated, 0 = no growth, -100 = all killed)
What all share (conditions): 10 µM unless noted

Compounds without any hit were thinned out: in the full panel of roughly 83,000, 20% have a hit.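 Cells were grown in 96-well plates and exposed to the test compound at a single concentration for 48 hours; results are reported as percent growth, with values below 10 considered active.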 Values without a mark were called inactive. Calls of active or inactive are those of the source.

For the molecule `O=S(=O)(O)c1cccnc1`, the growth in the assay with SK-MEL-2 melanoma was 136%; in the assay on EKVX NSCLC it was 93.7%; in the assay on SN12C renal, 105%; in the assay on UO-31 renal it was 109%; in the assay with TK-10 renal, 104%; in the assay with ACHN renal, 105%. For the same molecule, the growth with A498 renal was 101%; with CCRF-CEM leukemia, -41.7% (active); with MOLT-4 leukemia, 79.6%; with SR leukemia, 100%; with RPMI-8226 leukemia, 66.4%; in the assay with OVCAR-8 ovarian it was 104%. In addition, the growth in the assay with OVCAR-5 ovarian was 119%; in the assay on OVCAR-4 ovarian it was 114%; in the assay with SK-OV-3 ovarian, 103%; in the assay on IGROV1 ovarian it was 132%; with OVCAR-3 ovarian, 111%; in the assay with HS 578T breast, 110%. The growth in the assay with NCI/ADR-RES ovarian is 128%.

Regarding `CN(C)c1ccc2c(N(C)C)cc(N(C)C)nc2c1`, the growth in the assay on SK-MEL-2 melanoma was 143%; in the assay on EKVX NSCLC, 75.8%; in the assay with SN12C renal it was 83.1%; in the assay on UO-31 renal it was 50.3%; with TK-10 renal it was 104%; in the assay with ACHN renal, 76.5%. The growth in the assay on CAKI-1 renal is 68.6%; with A498 renal it was 78.9%; in the assay on RPMI-8226 leukemia, 69.8%; in the assay with OVCAR-8 ovarian it was 78.3%; with OVCAR-5 ovarian, 102%; in the assay with OVCAR-4 ovarian it was 72.1%. Moreover, the growth in the assay with SK-OV-3 ovarian is 87.5%; with IGROV1 ovarian it was 103%; in the assay with OVCAR-3 ovarian, 93.6%; in the assay with HS 578T breast it was 100%; in the assay on NCI/ADR-RES ovarian, 77%.

In the case of `O=S(=O)(O)C(C(I)I)S(=O)(=O)O`, the growth in the assay with SK-MEL-2 melanoma is 109%; in the assay on EKVX NSCLC, 112%; in the assay with SN12C renal, 110%; in the assay on UO-31 renal, 89.6%; in the assay with TK-10 renal, 111%; in the assay on ACHN renal, 114%. The growth was 106% in the assay on A498 renal; 105% with CCRF-CEM leukemia; 103% in the assay with MOLT-4 leukemia; 101% in the assay on SR leukemia; 114% in the assay with RPMI-8226 leukemia; 101% with OVCAR-8 ovarian. The growth in the assay with OVCAR-5 ovarian was 114%; in the assay on OVCAR-4 ovarian, 107%; in the assay with SK-OV-3 ovarian, 106%; with IGROV1 ovarian it was 114%; with OVCAR-3 ovarian it was 105%; with HS 578T breast, 93.7%. For the same molecule, the growth in the assay with NCI/ADR-RES ovarian was 113%.

`Clc1ccc(/C=C/c2ccccn2)cc1`: the growth with SK-MEL-2 melanoma was 103%; in the assay with EKVX NSCLC, 76.3%; in the assay with SN12C renal, 108%; with UO-31 renal it was 78.1%; with TK-10 renal it was 99.3%; with ACHN renal, 103%. Also, the growth is 77.3% with A498 renal; -56% (active) in the assay on CCRF-CEM leukemia; 86.9% in the assay with MOLT-4 leukemia; 98.2% in the assay with SR leukemia; 45.5% with RPMI-8226 leukemia; 105% with OVCAR-8 ovarian. Moreover, the growth in the assay with OVCAR-5 ovarian is 112%; in the assay with OVCAR-4 ovarian, 62.3%; with SK-OV-3 ovarian, 104%; in the assay with IGROV1 ovarian it was 87.2%; with OVCAR-3 ovarian, 98.4%; with NCI/ADR-RES ovarian it was 98.8%.

On to `CC(=O)O[C@H]1CC[C@]2(C)C3=C(C(=O)C[C@H]2C1(C)C)[C@]1(C)CC[C@H]([C@H](C)CCC(=O)O)[C@@]1(C)CC3=O`, for which the growth in the assay with SK-MEL-2 melanoma is 95.3%; in the assay with EKVX NSCLC, 90.8%; in the assay with SN12C renal it was 106%; in the assay with UO-31 renal it was 92.2%; in the assay on TK-10 renal it was 98.4%; in the assay on ACHN renal it was 103%. The growth with A498 renal is 84.9%; in the assay with CCRF-CEM leukemia, 98.9%; in the assay on MOLT-4 leukemia it was 98%; with SR leukemia, 82.6%; in the assay with RPMI-8226 leukemia it was 101%; in the assay on OVCAR-8 ovarian it was 109%. Moreover, the growth with OVCAR-5 ovarian was 100%; in the assay with OVCAR-4 ovarian, 94.7%; in the assay with SK-OV-3 ovarian, 99.3%; in the assay with IGROV1 ovarian it was 103%; in the assay with OVCAR-3 ovarian, 102%; with HS 578T breast, 119%. In the assay with NCI/ADR-RES ovarian, the growth is 100%.

`NC(=S)N/N=C/c1ccc(OC(=O)COc2ccc(Cl)cc2)cn1`: the growth with SK-MEL-2 melanoma was 62.8%; in the assay with EKVX NSCLC it was 93.6%; in the assay on SN12C renal, 28.2%; in the assay with UO-31 renal, 24.9%; with TK-10 renal, 74.9%; in the assay with A498 renal it was 57.3%. For the same molecule, the growth is 18.6% in the assay with CCRF-CEM leukemia; 16.5% with MOLT-4 leukemia; 59.1% in the assay on RPMI-8226 leukemia; 23.9% with OVCAR-8 ovarian; 120% with OVCAR-5 ovarian; 59.2% with OVCAR-4 ovarian. In addition, the growth with SK-OV-3 ovarian was 82.1%; in the assay on IGROV1 ovarian it was 46.5%; in the assay on OVCAR-3 ovarian, 56.4%; in the assay on HS 578T breast it was 114%; in the assay on NCI/ADR-RES ovarian it was 27.9%.

For the molecule `O=C(O)CCCCCNC(=O)OCc1ccccc1`, the growth in the assay with SK-MEL-2 melanoma was 119%; in the assay on EKVX NSCLC, 98.1%; in the assay with SN12C renal, 97%; in the assay with UO-31 renal, 72.9%; in the assay with TK-10 renal, 109%; in the assay with ACHN renal, 101%. Further, the growth in the assay on A498 renal is 103%; in the assay on CCRF-CEM leukemia it was 0.55% (active); in the assay on SR leukemia, 98%; with RPMI-8226 leukemia, 81.5%; in the assay on OVCAR-8 ovarian, 112%; in the assay on OVCAR-5 ovarian, 97.7%. The growth is 98.5% with OVCAR-4 ovarian; 106% with SK-OV-3 ovarian; 93.9% in the assay on IGROV1 ovarian; 104% in the assay on OVCAR-3 ovarian; 110% with NCI/ADR-RES ovarian.

In the case of `Cc1c(Cl)cccc1NC(=S)NC(=O)c1ccccc1`, the growth with SK-MEL-2 melanoma is 96%; in the assay with EKVX NSCLC, 71.6%; with SN12C renal, 98.6%; in the assay with UO-31 renal it was 85.5%; in the assay on TK-10 renal it was 93.5%; in the assay with CAKI-1 renal, 79.4%. For the same molecule, the growth in the assay on CCRF-CEM leukemia is 95.3%; with MOLT-4 leukemia, 83.9%; in the assay on SR leukemia, 88.4%; with RPMI-8226 leukemia it was 73.6%; in the assay on OVCAR-8 ovarian, 92.2%; in the assay on OVCAR-5 ovarian, 109%. Also, the growth in the assay with SK-OV-3 ovarian was 95.2%; in the assay with IGROV1 ovarian, 118%; in the assay on OVCAR-3 ovarian, 103%; in the assay on HS 578T breast, 109%; with NCI/ADR-RES ovarian, 104%.

Turning to `Cc1ccc([N+](=O)[O-])c(C)n1`, the growth in the assay with SK-MEL-2 melanoma was 120%; with EKVX NSCLC, 97.2%; with SN12C renal it was 106%; with UO-31 renal, 74.1%; in the assay with TK-10 renal, 117%; in the assay with ACHN renal, 91.5%. For the same molecule, the growth was 79.8% in the assay with A498 renal; 96.4% in the assay with CCRF-CEM leukemia; 106% with SR leukemia; 99.4% in the assay with RPMI-8226 leukemia; 98.4% with OVCAR-8 ovarian; 83.5% in the assay with OVCAR-5 ovarian. The growth is 99.1% in the assay on OVCAR-4 ovarian; 106% in the assay on SK-OV-3 ovarian; 95% with IGROV1 ovarian; 107% in the assay with OVCAR-3 ovarian; 115% in the assay on NCI/ADR-RES ovarian.

The values above are taken from PubChem BioAssay (NCI).
